Laboratory results reported in PubChem BioAssay (EPA / NIEHS).
Values joined by “and” are separate entries in the source; they are usually repeats but may differ in a detail not shown here. Equal values may be shown once. More than one record can exist for a structure, and the calls need not agree. Active and inactive are the calls of the source. How the source made its calls: active means hit-call score of the fitted dose curve at least 0.9, where 1 is the maximum; inactive means score below 0.9.

Assays:
[1] = read-out: Interferon-inducible T-cell alpha chemoattractant (ITAC), CXCL11 (gene 6373); assay: BSK_BE3C_ITAC: BioMAP Diversity Plus: BE3C Assay for Interferon-inducible T-cell alpha chemoattractant (ITAC) Biomarker Activity (AID 2284279); details: primary human bronchial epithelial cells
Summary of the method: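 The assay measures I-TAC levels by ELISA in human primary bronchial epithelial cell cultures 24 hours after chemical treatment. Values reflect signal increase over the DMSO baseline.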

[2] = read-out: Interleukin-8 (IL8), CXCL8 (gene 3576); assay: BSK_BE3C_IL8: BioMAP Diversity Plus: BE3C Assay for Interleukin-8 (IL8) Biomarker Activity (AID 2284280); details: primary human bronchial epithelial cells
Summary of the method: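 Primary human bronchial epithelial cells (BE3C system) were exposed to test chemical for 24 h, and IL-8 levels were then measured by ELISA. Activity was fitted in the positive (gain-of-signal) direction against a DMSO negative-control baseline.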

[3] = read-out: Epidermal growth factor receptor (EGFR), EGFR (gene 1956); assay: BSK_BE3C_EGFR: BioMAP Diversity Plus: BE3C Assay for Epidermal growth factor receptor (EGFR) Biomarker Activity (AID 2284281); details: primary human bronchial epithelial cells
Summary of the method: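 Human primary bronchial epithelial cells were exposed to compound for 24 h, and cell-surface EGFR was then quantified by ELISA. Activity was fitted in the positive direction against the DMSO vehicle baseline.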

KRT18 (gene 3875) = assay: BSK_BE3C_Keratin818: BioMAP Diversity Plus: BE3C Assay for Keratin 818 Biomarker Activity (AID 2284282); details: primary human bronchial epithelial cells
Summary of the method: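 In this multiplexed primary-cell system, bronchial epithelial cells were dosed and harvested at 24 h. Keratin 8/18 was determined by ELISA and analysed for increases over DMSO controls.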

[4] = read-out: Matrix Metallopeptidase 9 (MMP9), MMP9 (gene 4318); assay: BSK_BE3C_MMP9: BioMAP Diversity Plus: BE3C Assay for Matrix Metallopeptidase 9 (MMP9) Biomarker Activity (AID 2284283); details: primary human bronchial epithelial cells
Summary of the method: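 Human primary bronchial epithelial cells exposed 24 h to compound. MMP9 quantified by ELISA. SRB total-protein staining of parallel cultures assesses cytotoxicity. Positive-direction fit relative to DMSO.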

[5] = read-out: Plasminogen activator inhibitor-1 (PAI1), SERPINE1 (gene 5054); assay: BSK_CASM3C_PAI1: BioMAP Diversity Plus: CASM3C Assay for Plasminogen activator inhibitor-1 (PAI1) Biomarker Activity (AID 2284284); details: primary human coronary artery smooth muscle cells;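 further: PAI-1 protein level measured by ELISA 24 h after dosing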
[6] = read-out: Monocyte Chemoattractant Protein-1 (MCP1), CCL2 (gene 6347); assay: BSK_hDFCGF_MCP1: BioMAP Diversity Plus: hDFCGF Assay for Monocyte Chemoattractant Protein-1 (MCP1) Biomarker Activity (AID 2284285); details: primary human foreskin fibroblasts
Summary of the method: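 MCP-1 ELISA readout was taken 24 hours after dosing primary human dermal fibroblasts in the hDFCGF system, with DMSO as baseline. Parallel sulforhodamine B staining of total protein tracked overt cytotoxicity.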

[7] = read-out: Vascular cell adhesion molecule 1 (VCAM1), VCAM1 (gene 7412); assay: BSK_IMphg_VCAM1: BioMAP Diversity Plus: IMphg Assay for Vascular cell adhesion molecule 1 (VCAM1) Biomarker Activity (AID 2284286); details: primary human endothelial cells with macrophages
Summary of the method: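 ELISA read-out of VCAM-1 on venular endothelial cell/macrophage co-cultures at 24 h post-treatment, with DMSO as baseline and positive-direction fitting. Parallel sulforhodamine B total-protein staining (560 nm) served as the overt cytotoxicity measure.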

[8] = read-out: Intercellular Adhesion Molecule 1 (ICAM1), ICAM1 (gene 3383); assay: BSK_hDFCGF_ICAM1: BioMAP Diversity Plus: hDFCGF Assay for Intercellular Adhesion Molecule 1 (ICAM1) Biomarker Activity (AID 2284287); details: primary human foreskin fibroblasts
Summary of the method: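 ICAM-1 ELISA readout 24 h after dosing, DMSO as baseline, in human dermal foreskin fibroblast cultures. Cytotoxicity checked in parallel wells by SRB staining (0.1% SRB, 10% TCA fixation, 560 nm).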

CD40, CD40 (gene 958) = assay: BSK_IMphg_CD40: BioMAP Diversity Plus: IMphg Assay for CD40 Biomarker Activity (AID 2284288); details: primary human endothelial cells with macrophages
Summary of the method: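 ELISA read-out of cell-surface CD40 at 24 h in human venular endothelial cell/macrophage co-cultures. Activity fitted in the positive direction against DMSO; parallel SRB staining (560 nm) gauges overt cytotoxicity.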

[9] = read-out: TIMP metallopeptidase inhibitor 2 (TIMP2), TIMP2 (gene 7077); assay: BSK_hDFCGF_TIMP2: BioMAP Diversity Plus: hDFCGF Assay for TIMP metallopeptidase inhibitor 2 (TIMP2) Biomarker Activity (AID 2284289); details: primary human foreskin fibroblasts
Summary of the method: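 Primary human foreskin fibroblasts in the hDFCGF system, dosed for 24 h; TIMP-2 level measured by ELISA, fitted in the positive direction against DMSO; cytotoxicity checked in parallel by sulforhodamine B total protein staining.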

[10] = read-out: Interleukin-1 alpha (IL1a), IL1A (gene 3552); assay: BSK_IMphg_IL1a: BioMAP Diversity Plus: IMphg Assay for Interleukin-1 alpha (IL1a) Biomarker Activity (AID 2284290); details: primary human endothelial cells with macrophages
Summary of the method: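 IL-1α is quantified by ELISA at 24 h in the endothelial/macrophage IMphg co-culture, with gain of signal fitted relative to DMSO. Parallel SRB total-protein staining flags overt toxicity.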

[11] = read-out: E-selectin (Homo sapiens) (UniProt P16581); assay: BSK_IMphg_ESelectin: BioMAP Diversity Plus: IMphg Assay for Eselectin Biomarker Activity (AID 2284291); details: primary human endothelial cells with macrophages
Summary of the method: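 Analysed against DMSO baseline in the positive fitting direction, this endpoint is an ELISA read of E-selectin. It comes from human venular endothelial cells co-cultured with macrophages, sampled 24 h post-dose.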

[12] = BSK_IMphg_SRB: Viability Assessment in the BioMAP Diversity Plus: IMphg Assay (AID 2284292); details: primary human endothelial cells with macrophages;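 further: measured one day after compound addition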
Summary of the method: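 SRB viability endpoint: cultures of human endothelial cells plus macrophages fixed with 10% TCA, stained with 0.1% SRB, read at 560 nm 24 h post-dosing. Only gain-of-signal fitted, relative to DMSO.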

[13] = read-out: Macrophage colony-stimulating factor (MCSF), CSF1 (gene 1435); assay: BSK_IMphg_MCSF: BioMAP Diversity Plus: IMphg Assay for Macrophage colony-stimulating factor (MCSF) Biomarker Activity (AID 2284293); details: primary human endothelial cells with macrophages
Summary of the method: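 M-CSF was measured by ELISA in human venular endothelial cell/macrophage co-cultures dosed for 24 hours. Sulforhodamine B staining of parallel cultures assessed cytotoxicity; data fitted against DMSO baseline.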

[14] = read-out: Interleukin-10 (IL10), IL10 (gene 3586); assay: BSK_IMphg_IL10: BioMAP Diversity Plus: IMphg Assay for Interleukin-10 (IL10) Biomarker Activity (AID 2284294); details: primary human endothelial cells with macrophages
Summary of the method: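 IL-10 read by ELISA after 24 h chemical exposure of primary human venular endothelial cell/macrophage cocultures, with DMSO as baseline. Parallel SRB staining (560 nm) gauged overt cytotoxicity.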

[15] = BSK_IMphg_SRB.Mphg: Macrophage Viability Assessment in the BioMAP Diversity Plus: IMphg Assay (AID 2284295); details: primary human endothelial cells with macrophages
Summary of the method: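 Cytotoxicity read-out: parallel cultures fixed with 10% TCA, stained with 0.1% sulforhodamine B, read at 560 nm. System combines venular endothelium and macrophages; sampled 24 h post-dosing, fitted positively relative to DMSO control.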

[16] = read-out: Thrombomodulin, THBD (gene 7056); assay: BSK_LPS_Thrombomodulin: BioMAP Diversity Plus: LPS Assay for Thrombomodulin Biomarker Activity (AID 2284296); details: primary human HUVEC with PBMC
Summary of the method: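 Thrombomodulin on the surface of LPS-activated endothelial/PBMC co-cultures was quantified by ELISA at 24 hours post-dosing, with DMSO as baseline. Parallel SRB total-protein staining flagged overt cytotoxicity.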

Measured: AC50

Chain of E-selectin (Homo sapiens) (P16581 whole entry, looked up): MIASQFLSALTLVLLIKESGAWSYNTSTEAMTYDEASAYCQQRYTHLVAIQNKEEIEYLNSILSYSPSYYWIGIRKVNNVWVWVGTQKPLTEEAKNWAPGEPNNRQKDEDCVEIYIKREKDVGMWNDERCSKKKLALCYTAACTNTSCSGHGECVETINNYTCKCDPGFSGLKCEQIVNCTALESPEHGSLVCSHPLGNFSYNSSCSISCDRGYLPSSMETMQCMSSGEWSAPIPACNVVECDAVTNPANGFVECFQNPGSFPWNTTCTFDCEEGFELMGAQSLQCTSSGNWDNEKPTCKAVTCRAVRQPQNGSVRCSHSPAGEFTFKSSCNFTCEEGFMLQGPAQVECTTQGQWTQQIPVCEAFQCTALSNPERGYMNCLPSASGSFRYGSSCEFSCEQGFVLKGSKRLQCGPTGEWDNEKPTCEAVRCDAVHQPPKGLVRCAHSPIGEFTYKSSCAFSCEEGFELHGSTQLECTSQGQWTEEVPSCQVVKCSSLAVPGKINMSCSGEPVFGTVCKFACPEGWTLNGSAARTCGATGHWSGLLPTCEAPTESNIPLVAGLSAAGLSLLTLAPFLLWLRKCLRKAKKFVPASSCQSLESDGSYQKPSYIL

CCNS(=O)(=O)C(F)(F)C(F)(F)C(F)(F)C(F)(F)C(F)(F)C(F)(F)C(F)(F)C(F)(F)F
inactive: [5] | CD40, CD40 (gene 958) | [10] | [12] | [13] | [14] | [15] | [16]
active: [1] 40 µM and 35.2 µM | [2] 16.4 µM and 22.6 µM | [3] 38.2 µM and 23.3 µM | KRT18 (gene 3875) 21.5 µM and 21.8 µM | [4] 30 µM and 18.5 µM | [6] 49.3 µM and 46.9 µM | [7] 48 µM and 49.6 µM | [8] 42.5 µM and 48.4 µM | CD40, CD40 (gene 958) 26.6 µM | [9] 30 µM and 46.5 µM | [11] 10.8 µM and 30 µM | [15] 30 µM | [16] 54.5 µM
